# Results reported in PubChem BioAssay (Tox21).
# Records with an inconclusive call do not appear. A number with no mark means an inactive call. Calls of active or inactive are those of the source. Calls follow the shape of the full dose curve.
# Target: Vitamin D3 receptor (Homo sapiens) (UniProt P11473)
# Experiment: qHTS assay to identify small molecule agonists of the vitamin D receptor (VDR) signaling pathway (AID 743222)
# Settings: HEK293T VDR-UAS-bla, beta-lactamase FRET ratio, 16 h; series mostly up to 63.5 µM; activation: at the top concentration
# Excerpt: National Center for Advancing Translational Sciences [NCATS]
# NIH Chemical Genomics Center [NCGC]
# U.S. Environmental Protection Agency [EPA]
# National Institutes of Environmental Health Sciences [NIEHS]
# National Toxicology Program [NTP]
# U.S. Food and Drug Administration [FDA]
# The vitamin D receptor (VDR), a member of nuclear hormone receptor superfamily, plays a critical role in calcium homeostasis and bone metabolism. It is also involved in cell differentiation and growth, and thrombogenicity.
# Tox21 Assay Protocol Summary:
# VDR-bla cells were dispensed at 2,000 cells/6 uL/well into black wall/clear-bottom 1536-well plates using a Multidrop Combi (Thermo Fisher Scientific, Waltham, MA) dispenser. After the assay plates were incubated at a 37C and 5% CO2 for 4 h, 23 nL of compounds dissolved in DMSO, positive controls or DMSO only was transferred to the assay plate by a Pintool station (Kalypsys, San Diego, CA). The plates were incubated at 37C and 5% CO2 for 16 h. After 1 uL of LiveBLAzerTM B/G FRET substrate was added using a Bioraptr Flying Reagent Dispenser (FRD) workstation (Beckman Coulter, Indianapolis, IN, USA), the plates were incubated at room temperature for 2 h, and fluorescence intensity was measured by an Envision plate reader (PerkinElmer, Shelton, CT).
# % is scaled to controls: 0 for no effect and ±100 for the full control effect.
# Chain of Vitamin D3 receptor (Homo sapiens) (P11473 whole entry, looked up): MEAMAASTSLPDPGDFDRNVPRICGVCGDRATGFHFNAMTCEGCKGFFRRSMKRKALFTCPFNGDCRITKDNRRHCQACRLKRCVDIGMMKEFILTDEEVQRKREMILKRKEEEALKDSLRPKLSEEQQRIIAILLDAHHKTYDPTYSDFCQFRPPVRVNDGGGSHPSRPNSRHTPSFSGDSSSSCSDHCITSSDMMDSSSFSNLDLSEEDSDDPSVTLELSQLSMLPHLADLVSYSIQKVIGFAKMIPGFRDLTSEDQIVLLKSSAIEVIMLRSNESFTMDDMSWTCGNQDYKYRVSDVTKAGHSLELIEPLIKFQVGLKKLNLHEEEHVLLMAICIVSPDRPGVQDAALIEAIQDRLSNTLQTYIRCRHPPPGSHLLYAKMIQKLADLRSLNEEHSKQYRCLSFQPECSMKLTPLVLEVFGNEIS
SMILES,outcome,activation [%]
C[Si](O[Si](C)(C)C)O[Si](C)(C)C,inactive,
CC(C)CC(=O)CC(C)C,inactive,
O=C(O)c1ccc2c(c1)C(=O)OC2=O,inactive,
CCCCCCCCCCCCc1ccccc1,inactive,
CCCCCCCCCCCCCCO,inactive,
CCCCCCCCC/C=C/CC1CC(=O)OC1=O (stereo not given),,-6.55
CCOC(=O)NNc1nncc2ccccc12,inactive,
CCCCCC/C(C=O)=C\c1ccccc1,inactive,
FC(F)(F)c1ccc(Cl)c(Cl)c1,inactive,
CCCCCCCC(=O)OC,inactive,
O=S1(=O)CC=CC1,inactive,
O=C(O)c1cc(O)c(O)c(O)c1,inactive,
O=C(O)c1cc(C(=O)O)cc(S(=O)(=O)O)c1,inactive,
Cc1ccc(N(C)C)cc1,inactive,
C=C(C)C(=O)OCCOCCOCCOC(=O)C(=C)C,inactive,
O=C(O)[C@H](O)[C@@H](O)[C@H](O)[C@H](O)CO,inactive,
CC1CCC(C(C)C)C(O)C1 (stereo not given),,-1.71
COc1ccc2cc([C@H](C)C(=O)O)ccc2c1,inactive,
Oc1cccc2ccccc12,inactive,
CC(C)(N)CO,inactive,

SMILES,outcome,activation [%]
O=S(=O)(O)c1ccc2ccccc2c1,inactive,
CC(=O)Nc1ccccc1,inactive,
COS(C)(=O)=O,inactive,
ON=C1CCCCC1,inactive,
O=C(OCCOCCOC(=O)c1ccccc1)c1ccccc1,inactive,
CC(=O)CC(=O)Nc1ccccc1,inactive,
CC1=C(C)S(=O)(=O)CCS1(=O)=O,inactive,
COc1cc(Cc2cnc(N)nc2N)cc(OC)c1OC,inactive,
CCCCC(CC)COC(=O)C(C#N)=C(c1ccccc1)c1ccccc1 (stereo not given),inactive,
Cc1occc(=O)c1O,inactive,
O=C(O)c1ccc(C(=O)O)cc1,inactive,
O=c1[nH]c(=O)n([C@H]2C[C@H](O)[C@@H](CO)O2)cc1Br,inactive,
CCCCCCOCCO,inactive,
CCCSc1ccc2nc(NC(=O)OC)[nH]c2c1,,-0.309
CCCCCC(N)=O,inactive,
C/C=C1/CC2C=CC1C2 (stereo not given),,-15
O=C(O)CC(C(=O)O)C(CC(=O)O)C(=O)O (stereo not given),,-0.748
CC(=O)OCC(=O)[C@@]12N=C(C)O[C@@H]1C[C@H]1[C@@H]3CCC4=CC(=O)C=C[C@]4(C)[C@H]3[C@@H](O)C[C@@]12C,,-0.551
O=C(O)CCCCCCCCCCC(=O)O,inactive,
c1ccc2c(c1)ccc1ccccc12,inactive,
